Experimental data: the supplement of paper PMC10849652
About 8,800 targets were measured; listed, in parts, are those with a hit and a random draw of the rest. About 0.5% of all pairs of compound and target were hits. Values without a mark were called inactive.

compound: Cn1cc(-c2ccc3c(c2)CCN3C(=O)Cc2cccc(C(F)(F)F)c2)c2c(N)ncnc21; assay: log2 fold change, soluble protein after heating vs DMSO (PISA); higher = thermal stabilisation; K562 lysate, 10 uM; active = over 0.2 and 3.5 SD of the protein, either way, in both replicates (recomputed)
Summary of the method: (§1)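 Pellets of K562 cells were dounce-homogenised in PBS pH 7.4 with 1 mM MgCl2, and the crude extract was held at 1 mg/mL protein for a 30 min treatment with 10 μM compound. Aliquots were heated for 3 min over 48°C-58°C and pooled before NP-40 was added to 0.5% at 4°C. The supernatant from 21,000xg for 90 min was quantified by TMTpro 16plex LC-MS/MS with channel sums equalised. Values are reported from duplicates as log-two fold change in thermal stability relative to solvent controls.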

Chain of UniProt Q8WWV3 (Q8WWV3 whole entry, looked up): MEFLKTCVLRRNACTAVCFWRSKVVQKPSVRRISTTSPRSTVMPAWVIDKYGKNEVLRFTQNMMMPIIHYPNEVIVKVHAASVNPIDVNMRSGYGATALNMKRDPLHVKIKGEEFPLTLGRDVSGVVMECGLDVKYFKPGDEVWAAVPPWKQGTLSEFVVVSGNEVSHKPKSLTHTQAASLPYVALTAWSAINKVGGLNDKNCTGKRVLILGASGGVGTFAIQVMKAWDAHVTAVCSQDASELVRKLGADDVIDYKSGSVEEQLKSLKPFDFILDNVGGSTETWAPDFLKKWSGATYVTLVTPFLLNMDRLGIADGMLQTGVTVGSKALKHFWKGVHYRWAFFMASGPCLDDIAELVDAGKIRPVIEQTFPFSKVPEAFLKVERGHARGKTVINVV
Chain of UniProt P47736 (P47736 whole entry, looked up): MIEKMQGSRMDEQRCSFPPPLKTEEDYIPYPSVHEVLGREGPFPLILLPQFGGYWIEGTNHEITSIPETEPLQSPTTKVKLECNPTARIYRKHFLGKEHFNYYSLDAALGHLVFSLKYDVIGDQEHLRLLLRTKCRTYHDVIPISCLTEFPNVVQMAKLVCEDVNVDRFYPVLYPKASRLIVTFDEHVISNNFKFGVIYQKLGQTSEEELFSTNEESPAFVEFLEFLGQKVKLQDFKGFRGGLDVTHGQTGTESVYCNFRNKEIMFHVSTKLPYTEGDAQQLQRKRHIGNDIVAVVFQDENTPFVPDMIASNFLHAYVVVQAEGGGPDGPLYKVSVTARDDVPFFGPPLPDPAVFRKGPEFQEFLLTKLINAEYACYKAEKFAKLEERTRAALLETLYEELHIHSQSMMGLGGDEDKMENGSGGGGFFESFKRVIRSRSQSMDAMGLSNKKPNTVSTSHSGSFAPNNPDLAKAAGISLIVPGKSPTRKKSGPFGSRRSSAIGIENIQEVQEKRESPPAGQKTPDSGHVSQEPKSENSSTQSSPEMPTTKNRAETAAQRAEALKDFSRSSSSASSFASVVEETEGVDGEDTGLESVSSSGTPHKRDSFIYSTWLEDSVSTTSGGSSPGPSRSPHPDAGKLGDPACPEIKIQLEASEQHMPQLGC
Chain of UniProt Q9UQR0 (Q9UQR0 whole entry, looked up): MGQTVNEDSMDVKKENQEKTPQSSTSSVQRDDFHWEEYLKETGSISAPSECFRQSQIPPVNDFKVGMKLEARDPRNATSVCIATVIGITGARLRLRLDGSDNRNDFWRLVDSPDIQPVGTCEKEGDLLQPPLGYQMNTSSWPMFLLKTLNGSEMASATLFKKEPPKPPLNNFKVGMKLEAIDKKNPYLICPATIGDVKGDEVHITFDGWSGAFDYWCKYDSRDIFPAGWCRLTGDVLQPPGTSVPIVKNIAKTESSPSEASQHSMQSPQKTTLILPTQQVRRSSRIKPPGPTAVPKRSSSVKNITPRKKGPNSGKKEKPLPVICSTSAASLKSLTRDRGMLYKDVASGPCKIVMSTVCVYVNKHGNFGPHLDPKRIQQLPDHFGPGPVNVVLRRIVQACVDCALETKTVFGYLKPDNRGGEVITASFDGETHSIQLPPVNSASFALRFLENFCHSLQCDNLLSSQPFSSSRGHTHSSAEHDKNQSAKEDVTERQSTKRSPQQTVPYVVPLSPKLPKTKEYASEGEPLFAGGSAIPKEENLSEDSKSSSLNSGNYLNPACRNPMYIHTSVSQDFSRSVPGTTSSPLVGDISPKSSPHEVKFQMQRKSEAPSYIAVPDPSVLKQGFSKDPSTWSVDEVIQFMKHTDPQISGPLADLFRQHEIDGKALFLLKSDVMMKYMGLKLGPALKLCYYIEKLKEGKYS
Chain of UniProt O15541 (O15541 whole entry, looked up): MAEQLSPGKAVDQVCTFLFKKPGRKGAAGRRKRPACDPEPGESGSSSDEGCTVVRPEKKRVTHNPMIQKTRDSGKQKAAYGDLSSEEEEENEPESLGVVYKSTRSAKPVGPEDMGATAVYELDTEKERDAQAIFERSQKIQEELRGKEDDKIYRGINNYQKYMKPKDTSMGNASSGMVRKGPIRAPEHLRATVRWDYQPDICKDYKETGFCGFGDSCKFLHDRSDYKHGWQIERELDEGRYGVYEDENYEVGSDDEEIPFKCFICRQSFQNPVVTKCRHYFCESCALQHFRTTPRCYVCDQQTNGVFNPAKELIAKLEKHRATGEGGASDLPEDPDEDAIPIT
Chain of UniProt Q8TC12 (Q8TC12 whole entry, looked up): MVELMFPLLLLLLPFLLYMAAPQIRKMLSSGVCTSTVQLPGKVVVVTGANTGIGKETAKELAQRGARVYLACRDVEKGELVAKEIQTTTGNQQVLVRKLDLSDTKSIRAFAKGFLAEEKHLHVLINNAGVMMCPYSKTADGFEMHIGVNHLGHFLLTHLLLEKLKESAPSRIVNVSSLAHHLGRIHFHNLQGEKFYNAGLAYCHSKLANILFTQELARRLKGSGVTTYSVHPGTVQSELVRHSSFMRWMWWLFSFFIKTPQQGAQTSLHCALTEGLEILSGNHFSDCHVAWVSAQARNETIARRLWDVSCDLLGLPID
Chain of UniProt Q9Y4B4 (Q9Y4B4 whole entry, looked up): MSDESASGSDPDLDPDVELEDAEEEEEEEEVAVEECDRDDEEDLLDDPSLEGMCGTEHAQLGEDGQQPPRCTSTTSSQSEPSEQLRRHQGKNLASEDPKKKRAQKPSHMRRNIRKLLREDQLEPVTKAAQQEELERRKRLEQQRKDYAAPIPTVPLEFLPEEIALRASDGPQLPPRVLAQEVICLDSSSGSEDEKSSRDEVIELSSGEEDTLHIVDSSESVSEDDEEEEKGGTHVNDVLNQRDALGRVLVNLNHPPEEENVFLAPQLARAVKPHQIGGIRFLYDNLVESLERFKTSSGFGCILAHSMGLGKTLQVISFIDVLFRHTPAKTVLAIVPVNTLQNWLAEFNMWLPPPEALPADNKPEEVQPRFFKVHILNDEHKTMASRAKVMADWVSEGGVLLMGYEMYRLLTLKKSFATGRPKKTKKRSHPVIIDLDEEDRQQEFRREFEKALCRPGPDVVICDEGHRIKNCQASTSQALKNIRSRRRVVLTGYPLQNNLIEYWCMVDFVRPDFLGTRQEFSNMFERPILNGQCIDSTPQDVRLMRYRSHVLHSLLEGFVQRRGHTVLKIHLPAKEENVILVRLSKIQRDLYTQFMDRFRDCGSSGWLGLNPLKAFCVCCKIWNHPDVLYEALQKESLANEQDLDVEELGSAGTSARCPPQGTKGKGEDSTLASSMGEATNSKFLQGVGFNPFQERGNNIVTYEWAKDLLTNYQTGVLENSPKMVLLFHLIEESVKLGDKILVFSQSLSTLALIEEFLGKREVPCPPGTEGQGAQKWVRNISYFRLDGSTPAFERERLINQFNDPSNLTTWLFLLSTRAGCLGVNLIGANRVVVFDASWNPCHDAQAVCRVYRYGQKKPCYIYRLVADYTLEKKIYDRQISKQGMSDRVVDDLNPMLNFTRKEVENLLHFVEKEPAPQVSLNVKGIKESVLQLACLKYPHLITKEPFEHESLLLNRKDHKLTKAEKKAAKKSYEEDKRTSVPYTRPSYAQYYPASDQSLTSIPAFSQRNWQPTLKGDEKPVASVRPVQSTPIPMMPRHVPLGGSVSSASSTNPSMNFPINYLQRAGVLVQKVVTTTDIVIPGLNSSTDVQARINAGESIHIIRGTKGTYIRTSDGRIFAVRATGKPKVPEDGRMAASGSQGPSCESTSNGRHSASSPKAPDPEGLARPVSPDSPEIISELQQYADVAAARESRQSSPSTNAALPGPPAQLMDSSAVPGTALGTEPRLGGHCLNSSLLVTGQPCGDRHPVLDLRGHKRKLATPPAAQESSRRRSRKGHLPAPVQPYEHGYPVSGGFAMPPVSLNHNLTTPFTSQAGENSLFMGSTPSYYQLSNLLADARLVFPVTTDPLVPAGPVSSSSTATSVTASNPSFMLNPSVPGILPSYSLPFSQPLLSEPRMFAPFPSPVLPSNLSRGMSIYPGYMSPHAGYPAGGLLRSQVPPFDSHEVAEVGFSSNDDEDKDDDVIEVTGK
Chain of UniProt P35250 (P35250 whole entry, looked up): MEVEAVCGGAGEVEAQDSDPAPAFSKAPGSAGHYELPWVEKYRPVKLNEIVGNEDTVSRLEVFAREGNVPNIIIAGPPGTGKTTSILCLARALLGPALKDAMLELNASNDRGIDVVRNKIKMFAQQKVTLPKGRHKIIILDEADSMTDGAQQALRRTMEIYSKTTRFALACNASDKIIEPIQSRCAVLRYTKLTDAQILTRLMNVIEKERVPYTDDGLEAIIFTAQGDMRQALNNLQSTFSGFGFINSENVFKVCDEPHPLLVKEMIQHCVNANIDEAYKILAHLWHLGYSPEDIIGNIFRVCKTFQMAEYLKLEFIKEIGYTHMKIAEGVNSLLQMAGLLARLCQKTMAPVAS
Chain of UniProt Q9NW64 (Q9NW64 whole entry, looked up): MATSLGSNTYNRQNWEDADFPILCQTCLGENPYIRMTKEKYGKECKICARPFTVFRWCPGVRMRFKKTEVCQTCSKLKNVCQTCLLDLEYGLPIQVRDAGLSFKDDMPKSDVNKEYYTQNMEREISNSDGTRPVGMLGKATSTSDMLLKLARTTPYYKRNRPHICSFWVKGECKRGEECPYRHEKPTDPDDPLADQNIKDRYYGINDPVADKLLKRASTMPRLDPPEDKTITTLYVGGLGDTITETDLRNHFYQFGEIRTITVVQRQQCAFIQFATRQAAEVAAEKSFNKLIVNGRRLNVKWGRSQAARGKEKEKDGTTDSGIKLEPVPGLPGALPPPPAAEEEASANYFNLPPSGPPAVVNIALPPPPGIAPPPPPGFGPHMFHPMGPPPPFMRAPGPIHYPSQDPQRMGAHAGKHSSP
Chain of UniProt P51159 (P51159 whole entry, looked up): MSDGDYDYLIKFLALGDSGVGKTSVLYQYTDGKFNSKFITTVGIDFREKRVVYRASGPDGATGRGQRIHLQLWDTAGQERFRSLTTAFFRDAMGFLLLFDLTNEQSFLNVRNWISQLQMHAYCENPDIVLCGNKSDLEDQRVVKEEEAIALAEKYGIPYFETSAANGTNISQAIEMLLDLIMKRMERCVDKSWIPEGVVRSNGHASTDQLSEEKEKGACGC

Target | log2 fold change
RAPGEF2, A0A2R8YGD3 | 0.008
RAB27A (UniProt P51159) | 0.003
RPL31 (UniProt P62899) | -0.038
RBBP7 isoform 2 (UniProt Q16576) | 0.016
RAP1GAP isoform 4 (UniProt P47736) | 0.028
RBM22 (UniProt Q9NW64) | 0.057
RABGGTB (UniProt P53611) | -0.009
RNF113A (UniProt O15541) | 0.04
RPS6KA3 (UniProt P51812) | 0.031
SERINC3 (UniProt Q13530) | 0.009
RRM1 (UniProt P23921) | 0.016
RDH11 (UniProt Q8TC12) | -0.021
RABEPK (UniProt Q7Z6M1) | 0.012
RAE1 (UniProt P78406) | 0.033
RNPC3 (UniProt Q96LT9) | -0.061
SAR1A (UniProt Q9NR31) | 0.01
SCML2 (UniProt Q9UQR0) | 0.027

Target | log2 fold change
RIOK3 (UniProt O14730) | 0.002
RBM23 isoform 2 (UniProt Q86U06) | -0.061
RAF1 isoform 2 (UniProt P04049) | -0.022
RTN4IP1 (UniProt Q8WWV3) | 0.028
RAD54L2 (UniProt Q9Y4B4) | -0.15
RAP1B (UniProt F5GZG1) | 0.047
RFC2 (UniProt P35250) | 0.062
RBBP7 (UniProt Q16576) | -0.006
RIPK1 (UniProt Q13546) | 0.723 (active)
SDHC (UniProt Q99643) | -0.015
RPS6KB1 (UniProt P23443) | 0.003
RALA (UniProt P11233) | -0.018
RBMX (UniProt P38159) | -0.007
SEC16A isoform 5 (UniProt O15027) | -0.002
RPS4X (UniProt P62701) | -0.003
RPLP0P6 (UniProt Q8NHW5) | 0.026

compound: Cn1cc(CNCC2CCN(c3ncc(C(=O)NO)cn3)CC2)c2ccccc21 [quisinostat]; assay: as above
Summary of the method: as §1

Target | log2 fold change
RAPGEF2, A0A2R8YGD3 | -0.018
RAB27A (UniProt P51159) | 0.037
RPL31 (UniProt P62899) | 0.043
RBBP7 isoform 2 (UniProt Q16576) | -0.051
RAP1GAP isoform 4 (UniProt P47736) | -0.046
RBM22 (UniProt Q9NW64) | -0.022
RABGGTB (UniProt P53611) | -0.02
RNF113A (UniProt O15541) | 0.063
RPS6KA3 (UniProt P51812) | -0.046
SERINC3 (UniProt Q13530) | -0.131
RRM1 (UniProt P23921) | -0.018
RDH11 (UniProt Q8TC12) | 0.038
RABEPK (UniProt Q7Z6M1) | 0.004
RAE1 (UniProt P78406) | 0.038
RNPC3 (UniProt Q96LT9) | -0.071
SAR1A (UniProt Q9NR31) | 0.095
SCML2 (UniProt Q9UQR0) | 0.007

Target | log2 fold change
RIOK3 (UniProt O14730) | -0.063
RBM23 isoform 2 (UniProt Q86U06) | -0.047
RAF1 isoform 2 (UniProt P04049) | -0.06
RTN4IP1 (UniProt Q8WWV3) | -0.033
RAD54L2 (UniProt Q9Y4B4) | -0.009
RAP1B (UniProt F5GZG1) | -0.011
RFC2 (UniProt P35250) | -0.04
RBBP7 (UniProt Q16576) | -0.041
RIPK1 (UniProt Q13546) | -0.074
SDHC (UniProt Q99643) | 0
RPS6KB1 (UniProt P23443) | -0.049
RALA (UniProt P11233) | 0.004
RBMX (UniProt P38159) | 0.042
SEC16A isoform 5 (UniProt O15027) | -0.054
RPS4X (UniProt P62701) | 0.016
RPLP0P6 (UniProt Q8NHW5) | -0.049

compound: Cn1cncc1[C@@](N)(c1ccc(Cl)cc1)c1ccc2c(c1)c(-c1cccc(Cl)c1)cc(=O)n2C [tipifarnib]; assay: as above
Summary of the method: as §1

Target | log2 fold change
RAPGEF2, A0A2R8YGD3 | -0.017
RAB27A (UniProt P51159) | 0.038
RPL31 (UniProt P62899) | 0.021
RBBP7 isoform 2 (UniProt Q16576) | 0.047
RAP1GAP isoform 4 (UniProt P47736) | -0.013
RBM22 (UniProt Q9NW64) | -0.036
RABGGTB (UniProt P53611) | -0.013
RNF113A (UniProt O15541) | -0.019
RPS6KA3 (UniProt P51812) | -0.023
SERINC3 (UniProt Q13530) | -0.036
RRM1 (UniProt P23921) | 0.007
RDH11 (UniProt Q8TC12) | -0.038
RABEPK (UniProt Q7Z6M1) | 0.007
RAE1 (UniProt P78406) | -0.053
RNPC3 (UniProt Q96LT9) | -0.075
SAR1A (UniProt Q9NR31) | -0.172
SCML2 (UniProt Q9UQR0) | 0.065

Target | log2 fold change
RIOK3 (UniProt O14730) | 0.008
RBM23 isoform 2 (UniProt Q86U06) | -0.168
RAF1 isoform 2 (UniProt P04049) | -0.036
RTN4IP1 (UniProt Q8WWV3) | 0.245
RAD54L2 (UniProt Q9Y4B4) | -0.105
RAP1B (UniProt F5GZG1) | -0.058
RFC2 (UniProt P35250) | -0.014
RBBP7 (UniProt Q16576) | 0.014
RIPK1 (UniProt Q13546) | -0.064
SDHC (UniProt Q99643) | -0.068
RPS6KB1 (UniProt P23443) | -0.008
RALA (UniProt P11233) | -0.041
RBMX (UniProt P38159) | 0.005
SEC16A isoform 5 (UniProt O15027) | -0.036
RPS4X (UniProt P62701) | 0.01
RPLP0P6 (UniProt Q8NHW5) | -0.02
